Tests used:
Details in all cases: Compound Concentration (nM):1000
EIF2AK1 = test system: EIF2AK1
EPHA1 = test system: EPHA1
EPHA2 = test system: EPHA2
EPHA3 = test system: EPHA3
EPHA4 = test system: EPHA4
EPHA5 = test system: EPHA5
EPHA6 = test system: EPHA6
EPHA7 = test system: EPHA7
EPHA8 = test system: EPHA8
EPHB1 = test system: EPHB1
EPHB2 = test system: EPHB2
EPHB3 = test system: EPHB3
EPHB4 = test system: EPHB4
EPHB6 = test system: EPHB6
ERBB2 = test system: ERBB2
ERBB3 = test system: ERBB3
ERBB4 = test system: ERBB4
ERK1 = test system: T1, ERK1
T1 construct: gene MAPK3

ERK2 = test system: T2, ERK2
T2 construct: gene MAPK1

ERK3 = test system: T3, ERK3
T3 construct: gene MAPK6
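Note: KINOMEscan scanMAX binding as percent activity remaining versus control; lower means stronger binding.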

SMILES | Percent Control (EIF2AK1) [%] | Percent Control (EPHA1) [%] | Percent Control (EPHA2) [%] | Percent Control (EPHA3) [%] | Percent Control (EPHA4) [%] | Percent Control (EPHA5) [%] | Percent Control (EPHA6) [%] | Percent Control (EPHA7) [%] | Percent Control (EPHA8) [%] | Percent Control (EPHB1) [%] | Percent Control (EPHB2) [%] | Percent Control (EPHB3) [%] | Percent Control (EPHB4) [%] | Percent Control (EPHB6) [%] | Percent Control (ERBB2) [%] | Percent Control (ERBB3) [%] | Percent Control (ERBB4) [%] | Percent Control (ERK1) [%] | Percent Control (ERK2) [%] | Percent Control (ERK3) [%]
Nc1ncnc2occ(-c3ccc(NC(=O)Nc4cc(C(F)(F)F)ccc4F)cc3)c12 [GW770249X] | 100 | 40 | 13 | 19 | 5.4 | 15 | 29 | 6 | 1.1 | 14 | 11 | 31 | 36 | 0.5 | 67 | 91 | 100 | 100 | 100 | 100
Cl.O=C(O[C@H]1CN[C@H](C#Cc2cc3ncnc(Nc4ccc5c(cnn5Cc5ccccc5)c4)c3s2)C1)N1CCOCC1 [GSK200398A] | 100 | 87 | 96 | 94 | 96 | 100 | 95 | 100 | 100 | 100 | 100 | 100 | 96 | 100 | 0 | 10 | 0 | 100 | 100 | 100
COc1cc(C=NNc2ncnc3c2cnn3-c2ccccc2)ccc1O [GW513184X] | 100 | 100 | 100 | 100 | 100 | 83 | 100 | 90 | 94 | 99 | 93 | 100 | 100 | 3.9 | 81 | 66 | 100 | 100 | 82 | 15
COc1cc(C)c(N(C)C(=O)CN(C)C)cc1Nc1nc(Nc2cccc(F)c2C(N)=O)c2cc[nH]c2n1 [GSK2219385] | 100 | 93 | 86 | 100 | 95 | 100 | 100 | 100 | 94 | 99 | 100 | 93 | 100 | 74 | 94 | 57 | 86 | 65 | 100 | 90
NS(=O)(=O)c1ccc(N/N=C2\C(=O)Nc3ccc(Cl)cc32)cc1 [GW280670X] | 100 | 100 | 100 | 100 | 96 | 100 | 100 | 100 | 100 | 100 | 100 | 100 | 100 | 82 | 81 | 72 | 100 | 100 | 100 | 100
COc1cccc(-c2c[nH]c3c(N/N=C/c4ccncc4)ncnc23)c1 [GW814408X] | 100 | 100 | 96 | 93 | 100 | 100 | 100 | 91 | 79 | 81 | 100 | 100 | 100 | 2.7 | 63 | 13 | 88 | 100 | 100 | 19
Cl.O=C(Nc1ccc(Oc2ccc3[nH]c(NC(=O)c4ccccc4)nc3c2)cc1)Nc1cc(C(F)(F)F)ccc1F [GW709042A] | 100 | 75 | 69 | 100 | 62 | 90 | 34 | 54 | 16 | 82 | 76 | 90 | 84 | 28 | 92 | 70 | 100 | 100 | 100 | 84
COc1ccc2c(-c3ccnc(Nc4cccc(OC(F)(F)F)c4)n3)cnn2n1 [GW810372X] | 100 | 64 | 91 | 100 | 86 | 100 | 100 | 100 | 100 | 100 | 100 | 100 | 100 | 83 | 100 | 65 | 100 | 100 | 100 | 100
C/C(Nc1ccc(S(N)(=O)=O)cc1)=C1/C(=O)Nc2ccccc21 [GW335962X] | 100 | 100 | 98 | 100 | 92 | 100 | 85 | 100 | 100 | 100 | 100 | 89 | 86 | 93 | 100 | 74 | 100 | 91 | 100 | 93
CC1=C(C(=O)Nc2ccc3[nH]ncc3c2)C(c2ccc(Cl)c(Cl)c2)CC(=O)N1 (centres unmarked) [GSK299115A] | 100 | 100 | 98 | 86 | 96 | 95 | 100 | 100 | 100 | 74 | 100 | 98 | 94 | 99 | 92 | 100 | 36 | 72 | 76 | 77

Source: paper PMC7826789 (International Journal of Molecular Sciences, 2021)
